High-throughput results as filed in PubChem.
Rtt109 HAT inh: C. albicans Rtt109 histone acetyltransferase inhibition; Q5AAJ8; purified Rtt109/Vps75, ThioGlo CoA-SH fluorescence, 4 h; inhibition, % at 34.9 µM; hit rate 0.16% among 330,000; AID 540336;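 active = inhibition of at least 50% in every replicate; inconclusive = best replicate reaches 50% inhibition but some replicates fall short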
PHOSPHO1 inh: inhibitors of human PHOSPHO1 phosphatase; inhibition, % at 13.3 µM; AID 1565; recombinant PHOSPHO1, absorbance phosphatase assay; hit rate 1.1% among 290,000; in the data active = inhibition above about 60%
Target sequence (Q8TCT1 whole entry, looked up): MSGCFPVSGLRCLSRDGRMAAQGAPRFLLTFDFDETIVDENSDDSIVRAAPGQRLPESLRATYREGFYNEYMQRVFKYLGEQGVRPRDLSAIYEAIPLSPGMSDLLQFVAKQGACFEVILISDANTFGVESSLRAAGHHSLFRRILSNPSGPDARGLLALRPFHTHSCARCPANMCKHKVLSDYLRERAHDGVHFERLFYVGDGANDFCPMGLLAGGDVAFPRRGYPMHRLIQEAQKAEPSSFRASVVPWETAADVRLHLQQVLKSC
WT yeast gro inh: growth inhibition of WT yeast, mitochondrial fusion screen; mitochondrial fusion phenotypic screen, WT strain; inhibition, % at 10 µM; AID 1362; hit rate 2.1% among 190,000; in the data active = inhibition above about 58%; tested in S. cerevisiae
TPT1 inh: blocks Candida albicans tRNA 2'-phosphotransferase; recombinant caTPT1, FP RNA substrate dephosphorylation; inhibition, % at 5 µM; hit rate 0.81% among 300,000;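 active = inhibition above the mean of all tested compounds plus 3 SD, set per screening campaign, cut at about 24% in these data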;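 also: plate controls were DMSO alone for no effect and ferristatin control at 100 nM for full effect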
Platelet DG rel: platelet dense granule release activity. human platelet-rich plasma, SFLLRN dense granule ATP release, luminescence. hit rate 0.22% among 300,000. AID 1663. inhibition, %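 (compounds screened at 7.5 µM in platelet-rich plasma)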;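 active = mean replicate score, as percent of positive control, at or above 50; inconclusive = mean below 50 but at least one replicate at or above 50; inactive = mean and every replicate below 50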
SKKanGAS inh: blocks kanamycin growth of S. pyogenes SKKanGAS strain. hit rate 1.3% among 300,000. inhibition, % at 7.5 µM. BacTiter-Glo, 6 h;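 active = mean replicate score, as percent of positive control median, at least 50; inconclusive = mean below 50 but one replicate at or above 50; inactive = mean and every replicate below 50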;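 also: strain carries kanamycin resistance gene driven by streptokinase promoter and grows in 40 µg/ml kanamycin; loss of luminescence reflects streptokinase promoter inhibition or plain growth inhibition; 0% = median of DMSO wells and 100% = positive control at its reference dose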
* hit, by the source's call; ? = inconclusive; . = no result given. Most compounds without a hit are left out; they make up all but 3.9% or so of the library.

SMILES	Rtt109 HAT inh	PHOSPHO1 inh	WT yeast gro inh	TPT1 inh	Platelet DG rel	SKKanGAS inh
Cn1nc(N2CCN(S(=O)(=O)c3ccccc3)CC2)c(=O)n(C)c1=O	-2	.	.	.	.	.
O=C(N/N=C/c1c[nH]c2ccccc12)c1cc(-c2ccccc2)n[nH]1	1	18	-16	-2	-4	7
Cc1ccc(C(=O)CSc2nc(-c3ccccc3)ccc2C#N)cc1	-3	-9	-9	24	-6	2
COc1ccc(-c2csc(NC(=O)c3ccccc3NS(=O)(=O)c3ccc(C)cc3)n2)cc1	-3	-20	11	-1	31	54*
Cc1cc(O)c(C(C[N+](=O)[O-])c2ccc(Cl)cc2Cl)c(=O)o1 (centres undefined)	56*	29	-23	-2	15	0
CO/N=C(\c1nonc1N)N1CCN(c2ccc([N+](=O)[O-])cc2Cl)CC1	7	-7	6	-2	1	1
O=C(O)c1ccc(N=Cc2c(O)ccc3ccccc23)cc1	-3	10	.	-1	-3	0
CCOc1ccc(C2=Cc3cc(OC)c(OC)cc3C(=C(Cl)Cl)O2)cc1	.	67*	-7	.	.	.
Cc1nc(SCc2ccccc2)nc2c1CCC2	0	45	25	-2	1	-6
COc1ccc(C(=O)NC(=S)NNC(=O)c2cnccn2)cc1OC	-12	2	8	-3	3	17
COc1ccc(OCC(=O)Nc2cccc(S(=O)(=O)N(C)c3ccccc3)c2)c([N+](=O)[O-])c1	4	.	.	.	.	.
COc1ccc(S(=O)(=O)N2CCN3CCCC3C2)cc1 (centres undefined)	-3	.	.	-3	12	1
C/C(=N\NC(N)=O)c1ccccc1	-2	29	0	0	-3	-19
C=C1c2cc3c(cc2NC(=S)N1Cc1ccccc1)OCO3	.	70*	.	-1	-4	3
O=C(Nc1cc(S(=O)(=O)Nc2ccc(Cl)cc2)ccc1N1CCCCC1)c1ccc(F)cc1	-4	-45	10	-1	-1	55*
CN(Cc1ccccc1)S(=O)(=O)c1ccc(Cl)c(C(=O)NCc2cccnc2)c1	0	.	.	1	-3	9
O=C1C(=O)c2ccc(-c3ccccc3)cc2-c2ccccc21	-11	4	78	2	-2	101*
CC1CC(C)CN(C(=O)c2cc3ccccc3o2)C1 (centres undefined)	-13	.	.	0	-14	-11
CC1(C)N=C(N)N=C(N)N1c1ccc(Oc2ccc(Cl)cc2)c(Cl)c1	-6	20	.	-2	1	94*
S=C(NCCCN1CCOCC1)N1CCN(c2nc(-c3ccc(Cl)cc3)cs2)CC1	5	-9	89*	-3	-7	-20
COC(=O)c1ccccc1NC(=O)NCc1cccnc1	5	10	8	1	-2	-6
CCN(CC(=O)NC(C)(C)C)C(=O)CN1c2cccc3cccc(c23)S1(=O)=O	2	26	.	3	.	3
O=C(Nc1nnc(-c2ccco2)o1)c1ccc2ccccc2c1	20	-11	52	1	0	92*
CC(C(=O)NC1C(=O)N2C(C(=O)O)=C(CSc3nnnn3C)CSC12)n1cc(Br)cn1 (centres undefined)	7	26	3	-3	-18	97*
O=C(O)CCc1ccc(-c2ccccc2)o1	78*	18	7	-4	7	-1
SMILES	Rtt109 HAT inh	PHOSPHO1 inh	WT yeast gro inh	TPT1 inh	Platelet DG rel	SKKanGAS inh
N#Cc1c(Cl)nc(SCc2ccccc2)nc1-c1ccccc1	.	96*	6	-1	.	.
CCN1/C(=C/c2cc[n+](C)cc2)C=Cc2cc(C)ccc21	1	36	70*	16	.	.
CCN(CC)c1ccc(NC(=O)COC(=O)CCC(=O)c2ccc(F)cc2)cc1	-3	85*	8	-6	2	-5
Cc1ccc(S(=O)(=O)Nc2cncnc2NS(=O)(=O)c2ccc(C)cc2)cc1	1	.	.	.	.	.
Cc1ccc(NC(=S)N2CCC(c3ccc(C)cc3)C2)cc1 (centres undefined)	-1	45	75*	-4	0	6
CN(C(=O)CCN1C(=O)S/C(=C\c2ccccc2)C1=O)C1CCS(=O)(=O)C1 (centres undefined)	-23	53	.	3	0	0
CC(=O)C1=C(C)NC(SCC(N)=O)=C(C#N)C1C (centres undefined)	-3	88*	2	-3	-3	0
COc1ccc(NC(=O)c2cc(-c3cc(C)cc(C)c3O)n[nH]2)cc1Cl	3	9	66*	-2	0	99*
CCc1c(C)nc2cc(-c3ccc(OC)c(OC)c3)nn2c1N1CCC(C)CC1	1	18	0	-4	0	57*
Cc1nc(N)nc(N)c1/C=C/C(C)(C)c1ccc(Cl)cc1	2	38	69*	.	-1	97*
CCN(CC(=O)Nc1ccc2c(c1)OCCO2)CC(=O)Nc1ccc(C)c(S(=O)(=O)N(C)C)c1	10	.	.	.	.	.
Cc1ccc(NC(=S)NCc2ccc3[nH]c4c(c3c2)CCCC4)cc1	14	-4	73*	1	4	7
CN1C2CCC1/C(=C\c1ccc(F)cc1)C(=O)/C2=C/c1ccc(F)cc1	2	-11	-25	0	-39	2
Cc1cc(OCC(=O)Nc2ccc(N3CCN(C(=O)c4ccco4)CC3)cc2)cc(C)c1Cl	-5	73*	21	-1	10	7
Cc1nnc(NC(=O)c2ccc(S(=O)(=O)N3CC(C)OC(C)C3)cc2)o1 (centres undefined)	3	24	.	-5	-12	1
CCOc1ccc2nc(NC(=S)N(C)C)sc2c1	.	91*	55	0	9	18
O=C1CCCC(O)=C1Sc1cc(Cl)c(Cl)cc1Cl	.	.	.	0	7	8
Cc1cc(C(=O)O)ccc1N/C=C1\CCCC(C)C1=O (centres undefined)	14	-6	-7	0	-2	-5
COc1ccc(N2Cc3ccc(C(=O)N/N=C\c4ccc(O)cc4O)cc3C2)cc1	.	-24	.	7	13	8
COc1ccccc1NC(=S)NC(=O)c1ccc(-c2ccc(Cl)cc2)o1	.	23	28	-3	3	-13
O=C(Nc1cccc(NC(=O)c2cccnc2Cl)c1)c1ccco1	6	-13	-6	-3	112*	-3
